Assay [1] addresses Tyrosine-protein kinase Yes (Homo sapiens) (UniProt P07947). As to the kind of experiment: qHTS for small molecule inhibitors of Yes1 kinase: Primary Screen (AID 686947). Also: nearly all actives have a fitted effect of over 60% in size. Also: potency is read from the fitted curve at half-maximal effect. Conditions: Yes1 kinase biochemical qHTS inhibition; series mostly up to 76.9 µM. In short, it runs like this:
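Yes1 (4 nM) preincubated 20 min with compound, then 60 min room-temperature reaction with 0.1 mM ATP and 0.3 mg/mL poly(E4Y) in pH 7.5 Tris, 10 mM MgCl2. ADP measured by ADP-Glo luminescence, normalised to enzyme/no-enzyme controls.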
Background: In qHTS, concentration-response curves come from the screen itself.

Assay [2] can be described thus: qHTS for small molecule inhibitors of Yes1 kinase: Counter Assay (AID 686950).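 Also: no kinase present so only ADP-Glo detection of a fixed ADP amount is tested; luminescence from ADP-Glo reporting ADP in a fixed ATP and ADP mixture.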 The conditions noted are these: series mostly up to 76.9 µM. The method, boiled down: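 Enzyme-free ADP-Glo interference check: compounds were preincubated 20 min in buffer, then an ATP/ADP mix (0.08 mM ATP, 0.02 mM ADP final) was added for 60 min at room temperature before two-step ADP-Glo luminescence detection.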

Assay [3] addresses Arylsulfatase A (Homo sapiens) (UniProt P15289). As to the kind of experiment: qHTS screen for enhancers of Arylsulfatase A (ASA1): LOPAC Validation Assay (AID 720538). Conditions: ASA enzyme activity, LOPAC qHTS enhancer assay; series mostly up to 57.5 µM. In short, it runs like this: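 SV40-transformed fibroblasts from an MLD patient (ASA-I179S) were treated with compound for 48 h at 37 C. They were then lysed with 0.5 mM pNCS substrate (final) for 14 h at room temperature and stopped with NaOH; signal read by fluorescence (Ex 525/Em 598 nm), with increase denoting enhanced activity.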

Results filed as inconclusive are left out. Where a call stands in place of a potency, no number is given. Active and inactive are the calls of the source. Calls follow the shape of the dose curve; as a rule, active = well fitted curve in the direction sought with a large enough effect; inconclusive = small, poorly fitted or top-dose-only effect, or another doubt; inactive = no such curve, though single readings can be large; an effect the other way counts as inactive or inconclusive.

Sequence of Tyrosine-protein kinase Yes (Homo sapiens) (P07947 whole entry, looked up): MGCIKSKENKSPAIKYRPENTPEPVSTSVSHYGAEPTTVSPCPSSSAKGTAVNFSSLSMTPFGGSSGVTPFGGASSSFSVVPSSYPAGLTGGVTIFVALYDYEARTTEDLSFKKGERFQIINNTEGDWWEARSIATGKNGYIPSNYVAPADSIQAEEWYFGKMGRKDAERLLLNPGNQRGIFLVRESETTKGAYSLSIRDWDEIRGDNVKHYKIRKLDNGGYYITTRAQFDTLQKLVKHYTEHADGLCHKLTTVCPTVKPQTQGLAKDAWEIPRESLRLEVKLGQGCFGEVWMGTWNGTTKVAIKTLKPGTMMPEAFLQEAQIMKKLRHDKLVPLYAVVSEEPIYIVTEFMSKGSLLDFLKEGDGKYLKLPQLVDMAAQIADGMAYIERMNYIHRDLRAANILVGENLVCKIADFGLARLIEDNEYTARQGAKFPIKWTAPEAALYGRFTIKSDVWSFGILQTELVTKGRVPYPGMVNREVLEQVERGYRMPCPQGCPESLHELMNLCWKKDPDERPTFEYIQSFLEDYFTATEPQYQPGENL
Sequence of Arylsulfatase A (Homo sapiens) (P15289 whole entry, looked up): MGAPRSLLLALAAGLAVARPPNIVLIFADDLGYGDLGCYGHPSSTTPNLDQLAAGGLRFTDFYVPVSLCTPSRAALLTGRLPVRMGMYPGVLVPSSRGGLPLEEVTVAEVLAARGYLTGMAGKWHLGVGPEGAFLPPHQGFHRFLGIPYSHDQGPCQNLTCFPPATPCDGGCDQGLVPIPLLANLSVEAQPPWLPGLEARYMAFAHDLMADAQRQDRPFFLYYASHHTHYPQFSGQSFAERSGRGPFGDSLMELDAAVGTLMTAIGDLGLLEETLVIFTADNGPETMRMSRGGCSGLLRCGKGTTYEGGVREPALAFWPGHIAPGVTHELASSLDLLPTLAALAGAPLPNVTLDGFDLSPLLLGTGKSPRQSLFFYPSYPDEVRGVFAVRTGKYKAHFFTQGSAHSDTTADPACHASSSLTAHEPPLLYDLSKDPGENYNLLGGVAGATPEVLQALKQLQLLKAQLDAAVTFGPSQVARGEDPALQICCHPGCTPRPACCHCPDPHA

On to `O=C(NCCS(=O)(=O)c1ccc(C(F)(F)F)cn1)c1ccc(Cl)cc1`, for which the Potency entry in assay [1] is “inactive”. The compound was called inactive in assay [2].

As to `CCCCc1nc2cc(C=CC(=O)NO)ccc2n1CCN(CC)CC`, the Potency entry in assay [1] is “inactive”. Moreover, in assay [2], the outcome was inactive.

In the case of `O=C(Nc1cc(C(F)(F)F)cc(C(F)(F)F)c1)c1cc(Cl)ccc1O`, the Potency result in assay [1] is “inactive”. Also, the compound was called inactive in assay [2].

With `Cc1ccc(C(N)=O)cc1Nc1nccc(-c2cn(C(C)C)c3cnccc23)n1`, the Potency in assay [1] is 0.547 µM (active). Also, in assay [2], the outcome was inactive.

Turning to `CC(C)(C)c1cc(NC(=O)Nc2ccc(-c3cn4c(n3)sc3cc(OCCN5CCOCC5)ccc34)cc2)no1`, the Potency result in assay [1] is “inactive”. The result in assay [2] was inactive.

As for `Fc1cc(-c2cccc3ncc(-c4cnn(C5CCNCC5)c4)nc23)cc(F)c1CN1CCOCC1`, the Potency in assay [1] was 0.308 µM (active). Besides, in assay [2], the compound was called inactive.

As for `CCC(=C(c1ccccc1)c1ccc(OCCN(C)C)cc1)c1ccccc1`, the Potency entry in assay [1] is “inactive”. Also, the call in assay [2] was inactive.

With `CC1(C)CCC(c2ccc(Cl)cc2)=C(CN2CCN(c3ccc(C(=O)NS(=O)(=O)c4ccc(N[C@H](CCN5CCOCC5)CSc5ccccc5)c(S(=O)(=O)C(F)(F)F)c4)cc3)CC2)C1`, the Potency in assay [1] was 30.7 µM (active). Further, the outcome in assay [2] was inactive.

Take `COc1ccc(CC2SC(=O)NC2=O)cc1C(=O)NCc1ccc(C(F)(F)F)cc1` (stereo unspecified): the Potency result in assay [1] was “inactive”. The compound was called inactive in assay [2].

As for `COc1ccc2c(c1)CC[C@@H](CN(C)CC(=O)O)[C@H]2c1ccccc1`, the Potency result in assay [1] was “inactive”. For the same compound, the outcome in assay [2] was inactive.

As for `C=CC(=O)Nc1cccc(Oc2nc(Nc3ccc(N4CCN(C)CC4)cc3OC)ncc2Cl)c1`, the Potency in assay [1] was 4.87 µM (active). Also, in assay [2], the outcome was inactive.

For `CCN(CC)CCCCNc1ncc2cc(-c3cc(OC)cc(OC)c3)c(NC(=O)NC(C)(C)C)nc2n1`, the Potency in assay [1] is 9.72 µM (active). Besides, the compound was classed as inactive in assay [2].

Regarding `CC1=C(CO)C(=O)O[C@@H]([C@@H](C)[C@H]2CC[C@H]3[C@@H]4C[C@H]5O[C@]56[C@@H](O)C=CC(=O)[C@]6(C)[C@@H]4CC[C@]23C)C1`, in assay [1], the Potency result is “inactive”. The call in assay [2] was inactive.

For `Cc1cnc(Nc2ccc(F)cc2Cl)nc1-c1c[nH]c(C(=O)N[C@H](CO)c2cccc(Cl)c2)c1`, in assay [1], the Potency entry is “inactive”. In addition, the outcome in assay [2] was inactive.

Regarding `COc1cc(C(C)C)c2c(c1)S(=O)(=O)N(COc1cc(=O)n3cccc(OCCN4CCCCC4)c3n1)C2=O`, in assay [1], the Potency result is “inactive”. In addition, in assay [2], the call was inactive.

Turning to `Nc1ccccc1NC(=O)c1ccc(CNC(=O)OCc2cccnc2)cc1`, the Potency in assay [1] is 15.4 µM (active). Also, the call in assay [2] was inactive.

With `C=CCn1c(=O)c2cnc(Nc3ccc(N4CCN(C)CC4)cc3)nc2n1-c1cccc(C(C)(C)O)n1`, in assay [1], the Potency is 0.0434 µM (active). Further, in assay [2], the compound was called inactive.

Take `Cn1cc(-c2[nH]c3cc(NC(=O)[C@H](N)C4CCCCC4)cc4c3c2C=NNC4=O)cn1`: the compound was classed as inactive in assay [2].

Regarding `CN1CC[C@@H](c2c(O)cc(O)c3c(=O)cc(-c4ccccc4Cl)oc23)[C@@H](O)C1`, in assay [1], the Potency was 34.5 µM (active). Moreover, the compound was called inactive in assay [2].

Take `Cc1cnc(-c2cnc(NCCNc3ccc(C#N)cn3)nc2-c2ccc(Cl)cc2Cl)[nH]1`: the Potency entry in assay [1] was “inactive”. For the same compound, the compound was classed as inactive in assay [2].

Turning to `Nc1nc(Nc2ccc(S(N)(=O)=O)cc2)nn1C(=O)c1c(F)cccc1F`, in assay [1], the Potency is 0.772 µM (active). Moreover, the call in assay [2] was inactive.

In the case of `N#Cc1c(O)c2c(-c3ccc(-c4ccccc4O)cc3)csc2[nH]c1=O`, in assay [1], the Potency result is “inactive”. Further, the call in assay [2] was inactive.

As to `Cc1cn(-c2cc(NC(=O)c3ccc(C)c(Nc4nccc(-c5cccnc5)n4)c3)cc(C(F)(F)F)c2)cn1`, in assay [1], the Potency entry is “inactive”. For the same compound, in assay [2], the outcome was inactive.

As to `O=c1c2ccccc2nc2n1CCc1c-2[nH]c2ccccc12`, the result in assay [3] was inactive.

Values taken from PubChem BioAssay (NCATS).
